According to the supplement of paper PMC6555819:

How the values were obtained:
Experiment in all cases: PBM binding z-score (relative to random genomic background probes); higher = stronger binding; sequences stand for … in GC…GCGATTGACAGCGTAGAATGAAGG
[1] = system: FXR:RXRa (NR concentration 270 nM, RXRa partner concentration 90 nM)
In short: (§1)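 Scanned fluorescence from custom Agilent 4×180K protein-binding microarrays was regression-normalized. Binding z-scores use random background probes as reference. Ligand-free nuclear receptor dimers were incubated on the arrays for 1 h and detected with antibodies against each partner (one per run).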

[2] = system: LXRa:RXRa (NR concentration 270 nM, RXRa partner concentration 90 nM)
In short: as §1

[3] = system: LXRa homodimer (NR concentration 270 nM)
In short: as §1

[4] = system: LXRb:RXRa (NR concentration 270 nM, RXRa partner concentration 90 nM)
In short: as §1

[5] = system: LXRb homodimer (NR concentration 270 nM)
In short: as §1

[6] = system: PPARa:RXRa (NR concentration 270 nM, RXRa partner concentration 90 nM)
In short: as §1

[7] = system: PPARg:RXRa (NR concentration 180 nM, RXRa partner concentration 90 nM)
In short: as §1

[8] = system: PPARg:RXRa 270nM:90nM, anti-RXR (NR concentration 270 nM, RXRa partner concentration 90 nM)
In short: as §1

[9] = system: PPARg:RXRa 30nM:10nM, anti-RXR (NR concentration 30 nM, RXRa partner concentration 10 nM)
In short: as §1

[10] = system: PPARg:RXRa 90nM:30nM, anti-RXR (NR concentration 90 nM, RXRa partner concentration 30 nM)
In short: as §1

| Sequence | PBM binding z-score [1] | PBM binding z-score [2] | PBM binding z-score [3] | PBM binding z-score [4] | PBM binding z-score [5] | PBM binding z-score [6] | PBM binding z-score [7] | PBM binding z-score [8] | PBM binding z-score [9] | PBM binding z-score [10] |
| --- | --- | --- | --- | --- | --- | --- | --- | --- | --- | --- |
| CCAGACAGCTGAGAAGGTAACTCAGCCTCGATTA | -0.225 | -0.563 | -0.25 | -0.499 | -0.831 | -0.574 | -0.129 | -0.555 | -0.623 | -0.881 |
| GCTTCTAGGTCAACTGATGGTCAGCTAAAGCTCG | 4.49 | 3.12 | 0.562 | 2.48 | 1.06 | 4.69 | 6.35 | 5.64 | 3.01 | 5.05 |
| TCGAGTAGGTTAGGGGCATTCCGAATGGCGTCGA | 0.369 | 0.403 | -0.233 | 0.645 | -0.872 | 1.25 | 0.541 | 2.27 | 1.24 | 1.64 |
| GGAACGAGGGCTAAGTTGATAGCATCTGTCGACG | -0.545 | -0.626 | -0.392 | -0.796 | -0.848 | 0.746 | 1.37 | 2.81 | 1.41 | 2.31 |
| TCGAGTGGGTTAGGGGCATTCAGAATGGCGTCGA | 0.437 | 0.401 | 0.0912 | 1.41 | 0.759 | 1.46 | 0.402 | 1.73 | 0.9 | 1.31 |
| CGAACTAGGTCATAACAGGACAGTGAAGGATGAT | 3.19 | 4.15 | 0.43 | 1.95 | 0.0725 | 4.26 | 6.94 | 6.14 | 3.52 | 5.3 |
| ACTATTAGTGGAGACGAGGGCAACCGATAGGTTG | 0.0192 | -0.21 | -0.488 | -0.347 | -0.31 | -0.00529 | 0.674 | 0.335 | -0.0792 | 0.232 |
| CAGCCTAGGTCAGGGCCAGTACAGGAGGAACGTT | 1.53 | 0.993 | -0.276 | 0.431 | -1.11 | 2.09 | 0.833 | 0.908 | -0.375 | 0.307 |
| CCAGACACGTGAGAAGGTAACTCAGCCTCGATTA | -0.22 | -0.083 | -0.348 | -0.3 | -0.11 | -0.534 | 0.37 | -0.804 | -0.82 | -0.704 |
| GCTAGTTGGTCAGTAAAAGGTCTCACACCGGTCG | -0.182 | -0.0505 | -0.00726 | -0.0991 | -0.275 | 0.0782 | 0.203 | 0.834 | -0.473 | 0.379 |
| TCTATTAGTAGAAGGGCAACCGACGAGTCCGTTT | 0.288 | 0.212 | 0.0189 | 0.17 | -0.103 | 0.688 | 0.23 | 1.93 | 3.29 | 2.44 |
| TCTCGGAGGACACGAAAGGTCAGAGTTCGACATC | 3.3 | 4.16 | 4.17 | 3.5 | 0.134 | 3.71 | 1.72 | 3.4 | 2.89 | 3.12 |
| CTACCATGGTGAACAAGGTCGTTGATTACTATTC | 0.251 | 0.452 | 0.165 | 1.23 | -0.219 | 1.07 | 0.161 | 0.378 | -0.000193 | 0.175 |
| CGTCCGAGGTCAGAGAGGTCAGTGAATGCCGAGT | 6.42 | 5.78 | 3.42 | 5.43 | 0.406 | 5.62 | 4.63 | 5.26 | 2 | 4.02 |
| TCGAGTAGGTTAGTCGGGGGATTCAGCCAACATA | 0.552 | 0.506 | -0.00348 | 2.06 | 6.46 | 1.13 | 0.0949 | 1.49 | 1.26 | 1.28 |
| TCAGACAGGTGAAGGAAACTCAGGTACGCAGTCG | 0.911 | 1.04 | 0.00488 | 0.561 | 0.0545 | 1.05 | 0.717 | 2.37 | 4.29 | 3.32 |
| GCATATAGTTAATACAAGGTGAAAGTCCGATTGT | 0.799 | 0.553 | 0.623 | 0.44 | -0.202 | 0.488 | 0.801 | 0.639 | 0.496 | 0.653 |
| CAAACTAGGTCACCGGAAGGTCAAAATCCGCATG | 5.79 | 5.77 | 4.45 | 5.33 | 1.71 | 6.21 | 9.82 | 7.79 | 5.96 | 7.63 |
| TAGCCTAGGTCATTCTGGGGCCAGTATAGAAAGC | 4.29 | 3.66 | 0.795 | 2.94 | 1.34 | 3.37 | 1.98 | 2.19 | 0.292 | 1.44 |
| AAAATGAGGTTATACGTAGATCAGGGAAGAAAGT | 2.34 | 2.36 | 0.225 | 1.87 | 0.19 | 3.52 | 2.69 | 2.4 | 1.33 | 1.9 |
| CGAACTAGGCCAGAACAGGACAGTGAAGGATGAT | -0.345 | -0.433 | -0.144 | -0.816 | -0.951 | 0.499 | 1.22 | 0.225 | 0.233 | 0.37 |
| CCTACTGGGGCAAGGTCATTGATCAGTCAAAGCA | 3.59 | 3.26 | 1.02 | 2.98 | -0.569 | 4.29 | 5.81 | 5.36 | 2.53 | 4.8 |
| GCTATTAGTTGAAAGGGAAACCGAATGATTCTCG | -0.0917 | -0.171 | 0.0809 | -0.236 | -0.289 | 0.000801 | 0.567 | 1.6 | 0.38 | 1.25 |
